# Rab9 prom act = qHTS Assay for Rab9 Promoter Activators | Huh7 Rab9 promoter-luciferase reporter, luminescence, 24 h | Potency, µM (series often up to 9.22 µM), for the others: at the top dose activation, negative = inhibition, most hits filed as activators | actives 2.8% (n = 320,000); note: % of control where 0% means no effect; nearly all actives have a fitted effect of over 60% in size
#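 Rab9 promoter-driven luciferase in stably transfected Huh7 cells; 1500 cells/well rested 2 h, exposed to compound in DMSO for 24 h at 37 °C, 5% CO2. Luminescence read 10 min after adding luciferase reagent at ambient temperature.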
# SMN2 splice up = qHTS Assay for Enhancers of SMN2 Splice Variant Expression; HEK293 SMN2-luciferase splicing reporter, luminescence, 30-36 h; Potency, µM (titrated, usually from 46.1 µM), for inactives: at the highest dose activity change, positive = activation, most hits filed as activators; actives 2.8% (n = 210,000); note: % of control where 0% means no effect; nearly all actives have a fitted effect of over 55% in size
#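 qHTS luciferase splicing reporter: luminescence rises when SMN2 exon 7 is included in transfected HEK293 cells. Compound exposure lasted 30-36 h at 37C, with 4.5 mM final sodium butyrate as control, followed by a ONE-Glo read.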
# p53 reactivator = qHTS assay for re-activators of p53 using a Luc reporter. H1299 p53-A138V BP100-luciferase reporter, luminescence, 24 h. Potency, µM (series often up to 92.2 µM), inactives show at the highest dose activity change, positive = activation, usual class: activators. actives 0.063% (n = 320,000). AID 504706, 2011; note: % of control where 0% means no effect; nearly all actives have a fitted effect of over 45% in size
#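 H1299 (p53-null), stable ts p53-A138V + BP100-Luc; 1000 cells/well, Opti-MEM/10% FBS; cpd 4 pt, 1:5; 24 h, 37 deg C, 5% CO2; detection reagent 10 min RT; luminescence.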
# NPC1 prom act = qHTS Assay for NPC1 Promoter Activators. actives 2.4% (n = 320,000). Huh7 NPC1 promoter luciferase reporter, 24 h. AID 485313, 2010. Potency, µM (series often up to 9.22 µM), without a hit: at the top dose activation, usual class: activators; note: % of control where 0% means no effect; nearly all actives have a fitted effect of over 60% in size
#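 Readout is luciferase luminescence, reflecting NPC1 promoter activation in stably transfected Huh7 cells after 24 h compound exposure at 37 °C in reduced-serum medium with 10% FBS.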
# FLuc counter = qHTS profiling assay for firefly luciferase inhibitor/activator using purifed enzyme and Km concentrations of substrates (counterscreen for miR-21 project) | purified FLuc, Km substrates, luminescence inhibition | Potency, µM (highest dose often 57.5 µM), without a hit: at the top dose activity change, negative = inhibition, most hits filed as inhibitors | actives 6.9% (n = 360,000) | AID 588342, 2011;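 note: plate controls were vehicle for no effect and reference inhibitor for full effect; nearly all actives have a fitted effect of over 55% in size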
# Target sequence (P08659 whole entry, looked up): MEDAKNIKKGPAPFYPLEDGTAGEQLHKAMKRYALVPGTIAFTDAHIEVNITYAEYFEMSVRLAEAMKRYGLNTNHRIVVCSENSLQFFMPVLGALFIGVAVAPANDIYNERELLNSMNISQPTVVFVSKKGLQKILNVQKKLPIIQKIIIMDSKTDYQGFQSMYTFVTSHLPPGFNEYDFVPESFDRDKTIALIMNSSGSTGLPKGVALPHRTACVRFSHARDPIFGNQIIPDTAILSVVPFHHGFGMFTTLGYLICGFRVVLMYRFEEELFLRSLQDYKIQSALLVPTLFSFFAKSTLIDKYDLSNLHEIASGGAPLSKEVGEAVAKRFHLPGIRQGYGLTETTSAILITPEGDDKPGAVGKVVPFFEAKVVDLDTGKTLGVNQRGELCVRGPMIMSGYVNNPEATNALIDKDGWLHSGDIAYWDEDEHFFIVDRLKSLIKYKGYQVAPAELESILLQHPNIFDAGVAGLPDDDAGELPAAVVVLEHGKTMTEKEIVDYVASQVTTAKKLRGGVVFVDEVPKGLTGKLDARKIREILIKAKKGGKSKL
#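 Biochemical qHTS of compounds, final roughly 60 µM downward over six points, against 10 nM purified firefly luciferase using Km concentrations of substrates (10 uM D-luciferin, 10 uM ATP) in Tris acetate pH 7.5 buffer; luminescence output.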
# ELG1 genotoxic = qHTS screen for small molecules that induce genotoxicity in human embryonic kidney (HEK293T) cells expressing luciferase-tagged ELG1; Potency, µM (titrated, usually from 46 µM), inactives show at the highest dose activity change, positive = activation, actives largely listed as activators; actives 1.3% (n = 330,000); HEK293T ELG1-luciferase reporter, luminescence, 16 h; AID 504466, 2011; note: % of control where 0% means no effect; nearly all actives have a fitted effect of over 60% in size
#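 Luminescence read-out: rising ELG1-luciferase signal, reflecting elevated ELG1 protein under genetic stress, flags genotoxic compounds. Cells were treated for 16 hr at 37 °C before ONE-Glo detection.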
# * = called active by the depositor; ? = inconclusive; . = not tested or not shown; [ ] = another dose, or the depositor's remark. In the library only some 7.3% were active in any assay of this set; here they are far more common. Calls come from the whole dose curve; as a rule, active = well fitted curve in the direction sought with a large enough effect; inconclusive = small, poorly fitted or top-dose-only effect, or another doubt; inactive = no such curve, though single readings can be large; an effect the other way counts as inactive or inconclusive. Potency is the fitted concentration of half-maximal effect.
SMILES,Rab9 prom act,SMN2 splice up,p53 reactivator,NPC1 prom act,FLuc counter,ELG1 genotoxic
O=C(N/N=C/c1cc([N+](=O)[O-])ccc1O)c1ccc2c(c1)OCCO2,-11%,-96%,?,-9%,?,?
Cc1c(C(=O)Nc2ccc(C(=O)O)cc2)nnn1-c1ccccc1,.,.,.,.,0.27µM*,.
Cc1nc2ccc(NC(=O)c3cccs3)cc2s1,2.5µM*,.,?,3.5µM*,17µM*,?
O=C1c2ccccc2C(=O)C1c1ccc2ccccc2n1,1µM*,1µM*,?,?,0.17µM*,0.13µM*
COc1ccc(/C=C2\COc3ccccc3C2=O)c(OC)c1,0%,.,?,-17%,4.8µM*,?
COc1ccc(C(=O)Nc2ccc(C(=O)OCc3cc(=O)n4nc(C5CC5)sc4n3)cc2)cc1,.,.,.,.,1%,.
O=C(Nc1ccc2oc(-c3ccc(Cl)c(Cl)c3)nc2c1)c1ncn[nH]1,0.71µM*,-22%,12%,0.5µM*,?,?
CCOC(=O)c1c(Oc2ccc(C(=O)OC)cc2)nnc(-c2ccccc2)c1-c1ccccc1,.,?,.,.,2%,.
CCc1ccc(/C=C2\SC(=S)N(CCCC(=O)Nc3ccc(C(=O)O)cc3)C2=O)cc1,-33%,.,-5%,-22%,4.8µM*,7%
Cc1csc(-c2cccnc2)n1,3%,7%,9%,-3%,1%,1%
Cc1noc(NS(=O)(=O)c2ccc(N/C=C\C(=O)c3ccc(F)cc3)cc2)c1C,0%,3%,6%,-1%,?,18%
COCCn1c(SCC(=O)c2ccccc2)nc2cc(C(=O)NC3CCCC3)ccc2c1=O,.,.,.,.,1%,.
Cc1ccc(C(=O)Nc2ccc3c(c2)CCC3)cc1,0.32µM*,1.4µM*,-1%,?,0.38µM*,0.18µM*
Cc1ccc(-c2cnc3cc(C)nn3c2)cc1,0.45µM*,13µM*,18%,0.71µM*,2.1µM*,-1%
CCOC(=O)c1c(C)[nH]c(C(=O)COC(=O)COc2ccc(OC)cc2)c1C,-5%,13%,-6%,1%,-1%,1%
O=C(CCc1nnc(Cc2cccc(C(F)(F)F)c2)o1)NCC(F)(F)F,-3%,9%,0%,0%,-10%,6%
Cc1oc(C(C)(C)C)cc1C(=O)Nc1cccc(/C=C/C(=O)O)c1,-19%,0%,-2%,-3%,12µM*,10%
COc1ccc(-c2ccc(-c3noc(-c4ccco4)n3)c(OC)n2)cc1,?,?,26%,25%,-14%,17%
S=C(N/N=C/c1ccccc1Cl)Nc1ccccc1,?,28%,19%,?,19µM*,0%
CCc1ccc(Nc2nnc(-c3cc4cc(OC)ccc4oc3=O)s2)cc1,.,.,.,.,-4%,.
O=C1OC2(CCCC2)OC(=O)C1=Cc1c[nH]c2ccccc12,0.89µM*,.,2%,1.1µM*,-5%,?
O=C(CN1CCCCC1)N/N=C/c1cccc(Cl)c1,1%,.,.,-1%,2%,-2%
Cc1nn2c(=O)cc(COC(=O)c3ccco3)nc2s1,.,.,.,.,0%,.
Cc1cnc(NC(=O)CSc2nnc(-c3ccccc3)o2)s1,2µM*,10µM*,?,3.5µM*,-8%,?
Nn1c(SCC(=O)NC(=O)Nc2ccc3c(c2)OCCO3)nnc1C1CC1,?,?,19%,21%,19µM*,14%
COc1ccc(-c2cc(COc3ccccc3)on2)cc1,4µM*,?,17%,?,11µM*,?
Cc1ccc(NC(=O)Cc2noc3ccccc23)cc1,?,?,?,?,21µM*,?
CCC(=O)c1ccc(N2CCCCCC2)c(F)c1,22%,10%,14%,28%,21µM*,?
